From PubChem BioAssay (NCATS)
Records with an inconclusive call do not appear. Calls of active or inactive are those of the source. The call rests on the fitted dose curve; in most records, active means well fitted inhibition curve with a large enough effect; inconclusive means small, poorly fitted or top-dose-only effect; inactive means flat fitted curve, though single readings scatter.

Tests used:
[1] = target: Luciferin 4-monooxygenase (Photinus pyralis) (UniProt P08659); experiment: Biochemical firefly luciferase enzyme assay for NPC (AID 624030);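 further: purified P. pyralis luciferase at 10 nM with luciferin and ATP substrate; nearly all actives have a fitted effect of over 70% in size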
Chain of Luciferin 4-monooxygenase (Photinus pyralis) (P08659 whole entry, looked up): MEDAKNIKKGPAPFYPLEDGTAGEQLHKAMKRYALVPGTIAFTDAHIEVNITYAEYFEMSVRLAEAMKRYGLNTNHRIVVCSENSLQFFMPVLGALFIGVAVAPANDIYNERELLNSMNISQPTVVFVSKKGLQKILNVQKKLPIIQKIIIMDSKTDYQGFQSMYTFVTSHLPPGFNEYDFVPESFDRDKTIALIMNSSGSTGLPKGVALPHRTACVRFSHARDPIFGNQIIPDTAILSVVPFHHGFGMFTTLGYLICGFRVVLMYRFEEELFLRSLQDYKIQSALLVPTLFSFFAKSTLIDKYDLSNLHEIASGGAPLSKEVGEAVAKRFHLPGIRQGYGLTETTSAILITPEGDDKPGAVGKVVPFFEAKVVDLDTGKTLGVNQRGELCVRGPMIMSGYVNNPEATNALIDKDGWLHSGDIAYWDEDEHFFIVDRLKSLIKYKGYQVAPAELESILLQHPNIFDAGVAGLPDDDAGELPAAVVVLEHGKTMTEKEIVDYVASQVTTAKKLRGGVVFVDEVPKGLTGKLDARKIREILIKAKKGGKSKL
How it was run: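 Purified P. pyralis luciferase at 10 nM in 50 mM Tris Acetate (final), luminescence read within 5 minutes of enzyme addition to compounds. Activity normalised to PTC124 versus DMSO; concentration-response curves classed by r2, magnitude and activity.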

AA1029 = experiment: qHTS profiling for inhibitors of Plasmodium falciparum proliferation (AID 504749); further: nearly all actives have a fitted effect of over 60% in size; further: potency means the concentration at half of the fitted maximal effect; conditions: P. falciparum in erythrocytes, SYBR Green DNA, 72 h; series mostly up to 28.7 µM
How it was run: (§1)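 Readout was DNA-dye fluorescence from lysed cultures, ex 485/em 535 nm. Parasitized red cells had grown 72 h with compound; data scaled between 0.29 uM artemisinin and DMSO wells and corrected using vehicle-only plates.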

AS120 = experiment: as above; conditions: P. falciparum in erythrocytes, SYBR Green DNA, 72 h; series mostly up to 28.7 µM
How it was run: as §1

CP194 = experiment: as above; conditions: P. falciparum in erythrocytes, SYBR Green DNA, 72 h; series mostly up to 28.7 µM
How it was run: as §1

CP203 = experiment: as above; conditions: P. falciparum in erythrocytes, SYBR Green DNA, 72 h; series mostly up to 28.7 µM
How it was run: as §1

CP211 = experiment: as above; conditions: P. falciparum in erythrocytes, SYBR Green DNA, 72 h; series mostly up to 28.7 µM
How it was run: as §1

CP237 = experiment: as above; conditions: P. falciparum in erythrocytes, SYBR Green DNA, 72 h; series mostly up to 28.7 µM
How it was run: as §1

CP268 = experiment: as above; conditions: P. falciparum in erythrocytes, SYBR Green DNA, 72 h; series mostly up to 28.7 µM
How it was run: as §1

CP269 = experiment: as above; conditions: P. falciparum in erythrocytes, SYBR Green DNA, 72 h; series mostly up to 28.7 µM
How it was run: as §1

CP305 = experiment: as above; conditions: P. falciparum in erythrocytes, SYBR Green DNA, 72 h; series mostly up to 28.7 µM
How it was run: as §1

CP329 = experiment: as above; conditions: P. falciparum in erythrocytes, SYBR Green DNA, 72 h; series mostly up to 28.7 µM
How it was run: as §1

FAB9 = experiment: as above; conditions: P. falciparum in erythrocytes, SYBR Green DNA, 72 h; series mostly up to 28.7 µM
How it was run: as §1

JCK = experiment: as above; conditions: P. falciparum in erythrocytes, SYBR Green DNA, 72 h; series mostly up to 28.7 µM
How it was run: as §1

N140 = experiment: as above; conditions: P. falciparum in erythrocytes, SYBR Green DNA, 72 h; series mostly up to 28.7 µM
How it was run: as §1

PAD = experiment: as above; conditions: P. falciparum in erythrocytes, SYBR Green DNA, 72 h; series mostly up to 28.7 µM
How it was run: as §1

PC15 = experiment: as above; conditions: P. falciparum in erythrocytes, SYBR Green DNA, 72 h; series mostly up to 28.7 µM
How it was run: as §1

SC27B = experiment: as above; conditions: P. falciparum in erythrocytes, SYBR Green DNA, 72 h; series mostly up to 28.7 µM
How it was run: as §1

TAB109 = experiment: as above; conditions: P. falciparum in erythrocytes, SYBR Green DNA, 72 h; series mostly up to 28.7 µM
How it was run: as §1

TAB113 = experiment: as above; conditions: P. falciparum in erythrocytes, SYBR Green DNA, 72 h; series mostly up to 28.7 µM
How it was run: as §1

TAB165 = experiment: as above; conditions: P. falciparum in erythrocytes, SYBR Green DNA, 72 h; series mostly up to 28.7 µM
How it was run: as §1

Measured: Potency

C[C@]12CC[C@@H]3c4ccc(O)cc4CC[C@H]3[C@@H]1C[C@H](O)C2O (stereo partly drawn)
inactive: all assays above

Cc1ccc(S(=O)(=O)NC(=O)NC(C)Cc2ccccc2)cc1 (stereo not drawn)
inactive: all assays above

CC[C@@H](C)C(N)C(=O)O (stereo partly drawn)
inactive: all assays above

O=C1CC[C@H](C(=O)N[C@@H]2C[C@H]2c2ccccc2)N1
inactive: all assays above

CO/N=C(/C(=O)N[C@@H]1C(=O)N2C(C(=O)O)=C(CSc3nc(C)c(CC(=O)O)s3)CS[C@H]12)c1csc(N)n1
inactive: all assays above

C=C1[C@@H]2CC[C@H](C2)C1(C)C
inactive: all assays above

CC(O)C1CCC2C3CCC4CC(O)CCC4(C)C3CCC12C (stereo not drawn)
inactive: all assays above

CC(=O)NC1[C@H](O)C[C@@](O)(C(=O)O)O[C@H]1[C@H](O)[C@H](O)CO (stereo partly drawn)
inactive: all assays above

CCCC[C@H](O)c1ccccc1
inactive: all assays above

NC(C(=O)O)c1ccc(O)cc1 (stereo not drawn)
inactive: all assays above

C[C@@H]1C(SC2Cn3cnc[n+]3C2)=C(C(=O)[O-])N2C(=O)[C@H]([C@@H](C)O)[C@@H]12 (stereo partly drawn)
inactive: all assays above

CCN(CC)C(=O)Nc1ccc(OC[C@H](O)CNC(C)(C)C)c(C(C)=O)c1
inactive: all assays above

O=C(O)CC(O)CC(O)/C=C/c1c(C2CC2)nc2ccccc2c1-c1ccc(F)cc1 (stereo not drawn)
inactive: all assays above

CC(=O)OCC(=O)[C@@]1(O)CCC2C3CCC4=CC(=O)C=CC4(C)C3C(O)C[C@]21C (stereo partly drawn)
inactive: all assays above

COc1cccc(OC)c1C(=O)NC1C(=O)N2C1SC(C)(C)C2C(=O)O (stereo not drawn)
inactive: all assays above

CNC1C(O)C(OC2C(N)CC(N)C(OC3OC(CN)=CCC3N)C2O)OCC1(C)O (stereo not drawn)
inactive: all assays above

OCC1O[C@H](Oc2ccc(O)cc2)C(O)C(O)C1O (stereo partly drawn)
inactive: all assays above

C=C[C@H]1CN2CCC1C[C@H]2[C@H](O)c1ccnc2ccc(OC)cc12 (stereo partly drawn)
inactive: [1]
active: AA1029 891 nM | AS120 1410 nM | CP194 1070 nM | CP203 1690 nM | CP211 1350 nM | CP237 1260 nM | CP268 1510 nM | CP269 1510 nM | CP305 1350 nM | CP329 1690 nM | FAB9 794 nM | JCK 10000 nM | N140 631 nM | PAD 891 nM | PC15 447 nM | SC27B 1000 nM | TAB109 501 nM | TAB113 708 nM | TAB165 1120 nM

CC[C@@]1(O)C[C@H](O[C@H]2C[C@@H](N(C)C)[C@@H](O[C@H]3C[C@@H](O)[C@@H](O[C@H]4CCC(=O)[C@@H](C)O4)[C@@H](C)O3)[C@@H](C)O2)c2c(cc3c(c2O)C(=O)c2c(O)cccc2C3=O)[C@H]1C(=O)OC
active: AA1029 199 nM | AS120 100 nM | CP194 953 nM | CP203 849 nM | CP211 849 nM | CP237 35.5 nM | CP268 953 nM | CP269 849 nM | CP305 601 nM | CP329 849 nM | FAB9 891 nM | JCK 126 nM | N140 178 nM | PAD 178 nM | PC15 158 nM | SC27B 316 nM | TAB109 224 nM | TAB113 199 nM | TAB165 141 nM
inactive: [1]

CCCCCCCCCCCC(=O)OCC(O)C1OCC(O)C1O (stereo not drawn)
inactive: all assays above

CCC(C(=O)O)C1OC(C(C)C(O)C(C)C(=O)C(CC)C2OC3(C=CC(O)C4(CCC(C)(C5CCC(O)(CC)C(C)O5)O4)O3)C(C)CC2C)C(C)CC1C (stereo not drawn)
inactive: [1]
active: AA1029 158 nM | AS120 79.4 nM | CP194 75.7 nM | CP203 37.9 nM | CP211 67.5 nM | CP237 56.2 nM | CP268 75.7 nM | CP269 95.3 nM | CP305 53.6 nM | CP329 95.3 nM | FAB9 282 nM | JCK 199 nM | N140 141 nM | PAD 224 nM | PC15 158 nM | SC27B 89.1 nM | TAB109 112 nM | TAB113 79.4 nM | TAB165 158 nM

CN1[C@@H]2CC[C@@H]1CC(OC(=O)[C@H](CO)c1ccccc1)C2 (stereo partly drawn)
active: JCK 15800 nM
not listed: PC15 | TAB113
inactive: all other assays above
